In PubChem BioAssay AID1347431 (National Center for Advancing Translational Sciences (NCATS), 2020):
Screen size: about 1,200 compounds; fewer than 10 were called active. Calls come from the whole dose curve; as a rule, active = well fitted curve in the direction sought with a large enough effect; inconclusive = small, poorly fitted or top-dose-only effect, or another doubt; inactive = no such curve, though single readings can be large or run the other way. Only a sample is shown.

Assay: Confirmatory qHTS assay for inhibitors of Activation Induced Cytidine Deaminase (AID): UDG signals
Settings: UDG coupled enzyme activity counter-screen; series mostly up to 115 µM
From the text: Assay Provider (PI) Patricia Gearhart Ph.D.
National Institute on Aging
National Institute of Health (NIH), Bethesda, MD
Assay Provider (PI) Rahul Kohli Ph.D.
Perelman School of Medicine
University of Pennsylvania, Philadelphia, PA
Activation-Induced Deaminase (AID) is a cytosine deaminase which converts cytosine into uracil within stretches of ssDNA. The presence of uracil in DNA initiates a cascade of mutagenic DNA repair to introduce point mutations and DNA double strand breaks. Specific targeting of AID to the immunoglobulin heavy chain loci (Igh) promotes mutagenesis in the antibody variable region for somatic hypermutation (SHM) or switch regions leading to class switch recombination (CSR). However, AID also plays a role in accumulating unnecessary mutations across the genome. Mis-targeting of AID results in the initiation of tumor development and leads to greater drug resistance among cancer cells when continually expressed. To identify an AID inhibitor, a small molecule library will be screened in collaboration with NCATS core facility at NIH. To confirm biological function, inhibitors will be examined in an in vitro murine B-cell activation assay and subsequent secondary validation screens. Top molecules will be further screened to identify inhibitory efficacy against a wild type primary splenocytes assay. Using these approaches, we hope to identify a small molecule with great efficacy and low toxicity for use as a molecular probe to further characterize AID's intricacies, or even as a therapeutic.
A FRET based analysis of cytosine deamination, was developed to identify potential inhibitors of AID catalytic activity. This screen has two signal output, Read 1 evaluates the AID inhibition response. The second readout (Read 2) evaluates UDG response and is uses as a counterscreen to exclude false positive inhibitors. Inhibition in AID and inactivity in the UDG signal is the desired outcome for this assay.
SEQUENCE No. (e.g., 1, 2, 3, etc.); […] (e.g., Cells, Incubation, Reagent, etc.); VALUE; DESCRIPTION
1a; Reagent; 3 uL; [4/3x] 1 uM AID/2.67 U/mL UDG
1b; Reagent; 3 uL; 2 U/mL UDG
1c; Reagent; 3 uL; 1 uM AID
2a; Compound; 46 nL; Follow-up plates (0.64 uM - 10 mM)
2b; Control; 46 nL; ATA ([…] - 10 mM)
3; Time; 10 min; incubation at room temperature
5; Time; 4 hr; incubation at room temperature
6; Reagent; 4 uL; [2x] 250 mM NaOH
7; Time; 15 sec; centrifuge at 1000 rpm
8; Time; 30 min; incubation at room temperature
9a; Detection; fluorescence (Read 1: AID); EnVision (PerkinElmer) plate reader, 540 excitation and 590 emission filters
9b; Detection; fluorescence (Read 2: UDG); EnVision (PerkinElmer) plate reader, 560 excitation and 665 emission filters
NOTES (numbers refer to sequence above)
1a; Reagents were dispensed in a medium-binding black solid-bottom Greiner plates (789176F) using a BioRptr liquid dispenser. Dispense 3 uL of [4/3x] 1 uM AID (provided by Kohli lab) and [4/3x] 2 U/mL UDG (NEB M0280L) into columns 1, 2, 5 to 48.
1b; Dispense 3 uL of [4/3x] 2 U/mL UDG into column 3.
1c; Dispense 3 uL of [4/3x] 1 uM AID into column 4.
2a; Compound (7-points [uM]: 0.64; 3.2; 16; 80; 400; 2,000; 10,000; […]) double pin-transferred (Dip Factor = 2) using the Kalypsys (Wako USA) pintool equipped with a 1536 pinhead for a final concentration range of 7.32 nM - 114 uM.
2b; 10 mM Aurintricarboxylic Acid (Sigma A1895) (ATA, 8-point, n = 2, 1:2.5 dilution in column 2) double pin-transferred (Dip Factor = 2) using the Kalypsys (Wako USA) pintool equipped with a 1536 pinhead for a [final] range of 186 nM - 114 uM.
3; Room temperature incubation.
4; Dispense 1 uL of substrate mixture from the Kohli lab [4x] […] DJC20 and [4x] 250 nM DJC23 into columns 1 to 48 .
5; Room temperature incubation.
6; Dispense 4 uL of substrate mixture [2x] 250 mM NaOH into columns 1 to 48.
7; Centrifugation step to remove bubbles.
8; Room temperature incubation
9a; Fluorescence signal (column label AID) was read using the EnVision plate reader. […]

Row | SMILES | outcome
1 | CC(=O)N1CCc2c(sc3c2c(=O)n(Cc2ccccc2)c(=O)n3Cc2cccc(Cl)c2)C1 | inactive
2 | CCc1ccc(NC(=O)c2cnn(-c3c(C)cccc3C)c2C2CCN(C(=O)OC(C)(C)C)CC2)cc1 | inactive
3 | CCOc1ccc(CNC(=O)c2c(C)nn(-c3ccc(F)cc3)c2-n2cccc2)cc1 | inactive
4 | COc1cc2c(cc1OC)C(COc1cc(C)cc(C)c1)N(C(=O)C(C)(C)C)CC2 (stereo not given) | inactive
5 | COc1cc(NC(=O)Cn2cc(S(=O)(=O)N3CCC(C)CC3)c3ccccc3c2=O)cc(OC)c1OC | inactive
6 | COc1ccc(C)cc1N(C)C(=O)c1c2c(nc3ccccc13)C(=O)N(C1CCCCC1)C2 | inactive
7 | COc1cccc(C(=O)Nc2nc3nc(C)c(Cc4ccccc4)c(=O)n3[nH]2)c1 | inactive
8 | Cn1c2ccccc2c2c(C(=O)N3CCN(c4cccc(C(F)(F)F)c4)CC3)cn(C3CCCCC3)c(=O)c21 | inactive
9 | O=C(CSc1nc(-c2ccc(F)cc2)nc2c1Cc1ccccc1O2)Nc1cccc(C(=O)O)c1 | inactive
10 | CC(C)Oc1ccc(C(=O)NCCc2csc(-c3cccc(F)c3)n2)cc1 | inactive
11 | CCc1ccc(OCC(=O)N(Cc2ccco2)Cc2ccco2)cc1 | inactive
12 | Cc1ccc2c(c1)C(c1ccc(F)cc1)N(C(=O)c1ccc(OC(C)C)cc1)CC(=O)N2 (stereo not given) | inactive
13 | Cc1ccc(Cl)cc1N1CCN(C(=O)c2nn(C)c3c2CS(=O)(=O)c2ccccc2-3)CC1 | inactive
14 | CC(C)c1ccc(NC(=O)CSC2=Nc3ccccc3C3=NC(CCC(=O)NCc4ccco4)C(=O)N23)cc1 (stereo not given) | inactive
15 | CCOc1ccc(CCNC(=O)c2cn(CC)c3ccc(S(=O)(=O)N4CCCCCC4)cc3c2=O)cc1OCC | inactive
16 | COc1cccc(CNC(=O)c2oc3ccc4c(c3c2C)C(=O)CC(C)(C)O4)c1OC | inactive
17 | O=C(NCCn1cc(SCc2ccccc2F)c2ccccc21)c1cccs1 | inactive
18 | Cc1ccc(Cl)cc1NC(=O)c1oc2c(c1C)-c1[nH]ncc1CC2 | inactive
19 | CN(C)c1ccc(Nc2ncnc3sc4c(c23)CCCC4)cc1 | inactive
20 | CCOC(=O)c1c(Oc2ccc(C(C)=O)cc2)nnc(-c2ccccc2)c1-c1ccccc1 | inactive
21 | O=C(O)c1ccc2c(c1)N(Cc1ccc(F)cc1Cl)C(=O)c1ccccc1S2 | inactive
22 | CCCCCN1C(C(=O)c2ccccc2)=C(OC(=O)CC)c2ccccc2S1(=O)=O | inactive
23 | O=C(CCS(=O)(=O)c1nc(-c2cccs2)cc(C(F)(F)F)n1)Nc1ccc(OC(F)(F)F)cc1 | inactive
24 | CCc1ccc(C(c2ccccc2)c2c(C)[nH]c3ccccc23)s1 (stereo not given) | inactive
25 | Cc1ccc2c(c1)-c1ncc(C(=O)c3cc(Br)ccc3O)cc1CO2 | inactive

Row | SMILES | outcome
26 | Cc1ccc(Nc2nnc(-c3ccc(C)c(S(=O)(=O)N4CCN(C)CC4)c3)c3ccccc23)c(C)c1 | inactive
27 | CCn1c(=O)c2cc(C(=O)NCCCN(C)Cc3ccccc3)sc2c2ccccc21 | inactive
28 | COc1ccc(CCNC(=O)c2cc(Nc3cc(C)cc(C)c3)nc3ccccc23)cc1OC | inactive
29 | Cc1ccc(-c2nc3nc(C)cc(C)n3c2Nc2ccc3c(c2)OCCO3)cc1 | inactive
30 | Cc1ccc(C)c(N2CCN(C(=O)c3cc(S(=O)(=O)N4CCCCC4)cn3C)CC2)c1 | inactive
31 | Cc1cc(C)c(NC(=O)CCCn2c(C)c3cnn(-c4ccccc4)c(=O)c3c2C)c(C)c1 | inactive
32 | CCOC(=O)c1ccc(-n2c(N)c(C(=O)OC)c3nc4ccccc4nc32)cc1 | inactive
33 | Cc1ccc(C(=O)c2cn(Cc3ccccc3)c3ccccc3c2=O)cc1 | inactive
34 | COc1cccc(-c2nc3cc(NC(=O)c4ccc(C)c([N+](=O)[O-])c4)ccc3o2)c1 | inactive
35 | Cc1ccc2c(c1)-c1c(cnn1CC(=O)N1CCN(c3cccc(C(F)(F)F)c3)CC1)CO2 | inactive
36 | O=C(CC1N=C2c3ccccc3N=C(SCc3ccccc3F)N2C1=O)NCc1ccc2c(c1)OCO2 (stereo not given) | inactive
37 | Cc1nn(C(=O)c2ccccc2)c(C)c1Sc1ccc(Cl)cc1 | inactive
38 | Cc1ccc(C)c(NC(=O)CSc2nccn2-c2cccc(C)c2C)c1 | inactive
39 | O=C(c1cccc(Cl)c1)N(Cc1ccco1)Cc1ccccc1Cl | inactive
40 | Cc1cccc(-c2nnc(SCC(=O)N3CCCc4ccccc43)o2)c1 | inactive
41 | CCc1ccccc1NC(=O)[C@H](Cc1ccccc1)N1Cc2ccccc2C1=O | inactive
42 | COc1ccc(Cn2cc(C(=O)c3ccc(OC)cc3)c(=O)c3cc4c(cc32)OCCO4)cc1 | inactive
43 | Cc1cc(C)c2c(CC(=O)N(Cc3ccc(Cl)cc3)Cc3ccco3)coc2c1 | inactive
44 | Cc1ccc(N(Cc2cccs2)C(=O)c2ccccc2)cc1 | inactive
45 | COc1ccc(Nc2cc(C)c3cc(NC(=O)COc4cccc(C)c4)ccc3n2)cc1 | inactive
46 | CCN(C(=O)c1cc2cc3ccc(OC)cc3nc2o1)c1cccc(C)c1 | inactive
47 | COc1ccc(-c2cn3c(n2)sc2cc(C(=O)NCCCN4CCCCC4)ccc23)cc1 | inactive
48 | COc1ccc(CCNC(=O)CS(=O)Cc2nc(-c3ccc(C)cc3)oc2C)c(OC)c1 (stereo not given) | inactive
49 | COc1ccc(Cl)cc1NC(=O)CSc1nc(=O)n(Cc2ccco2)c2c1CCC2 | inactive
50 | COc1ccc(C(=O)c2cn(Cc3ccccc3F)c3cc4c(cc3c2=O)OCCO4)cc1OC | inactive
